# Bioassay records as filed in PubChem.
# Sampled rows, rich in hits. Any-hit rate of the full collection: about 4.5%.
# Beta cell apopt – beta cell apoptosis inhibition. protection from apoptosis, % (concentration not given with the values). actives 0.8% (n = 300,000). INS-1E cytokine-induced death, ATP luminescence, 48 h; percent of positive-control rescue, neutral wells zero. AID 435005;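 active = Every replicate reaches about 75%, or at least half do and their mean reaches it too, limit read from the data; inconclusive = At least half of replicates reach the limit but their mean does not; inactive = Under half of replicates reach the limit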;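 also: higher means more ATP so stronger rescue from cytokine killing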
# Jurkat NFkB inh – inhibitors of the PMA/ionomycin-induced NF-kB reporter in Jurkat cells. PMA/ionomycin-induced NF-kB luciferase reporter, luminescence. actives 0.53% (n = 330,000). inhibition, % at 4 µM; in the data active = inhibition above about 50%
# CSC inhib – cancer stem cell inhibition; actives 1.1% (n = 300,000); cancer stem cell-like cells viability, luminescence; AID 2717; inhibition, % at 7.5 µM; in the data active = inhibition above about 75%; inconclusive = no clear call, values can overlap the other calls; tested in HMLE shEcad cells
# Gli-Sufu antag – Gli-Sufu pathway antagonism; Sufu-KO-LIGHT fibroblasts, Gli luciferase reporter luminescence; inhibition, % at 5 µM; actives 0.74% (n = 340,000); AID 588413;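 active = inhibition above about 55%, limit read from the data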
# Mdm2 MdmX PPI – inhibitors of human Mdm2/MdmX interaction. O15151+Q00987. SaOS-2 split-luciferase Mdm2/MdmX complementation, luminescence. inhibition, % at 8 µM. actives 3% (n = 330,000). AID 485346;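 active = inhibition of at least 50% at 8 µM in the primary screen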
# Target sequence (O15151 whole entry, looked up): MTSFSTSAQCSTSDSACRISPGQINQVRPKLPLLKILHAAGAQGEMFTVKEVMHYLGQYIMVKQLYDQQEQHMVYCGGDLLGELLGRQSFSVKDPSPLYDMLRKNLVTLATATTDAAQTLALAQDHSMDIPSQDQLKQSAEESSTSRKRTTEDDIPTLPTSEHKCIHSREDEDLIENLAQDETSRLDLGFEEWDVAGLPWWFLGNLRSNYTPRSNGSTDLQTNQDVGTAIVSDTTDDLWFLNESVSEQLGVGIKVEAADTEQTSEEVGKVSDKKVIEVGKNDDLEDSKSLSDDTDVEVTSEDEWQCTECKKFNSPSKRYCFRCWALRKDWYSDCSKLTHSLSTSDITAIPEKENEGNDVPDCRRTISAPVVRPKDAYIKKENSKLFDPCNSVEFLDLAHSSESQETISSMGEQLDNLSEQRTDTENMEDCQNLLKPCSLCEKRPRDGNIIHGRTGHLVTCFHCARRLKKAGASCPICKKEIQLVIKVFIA
# Target sequence (Q00987 whole entry, looked up): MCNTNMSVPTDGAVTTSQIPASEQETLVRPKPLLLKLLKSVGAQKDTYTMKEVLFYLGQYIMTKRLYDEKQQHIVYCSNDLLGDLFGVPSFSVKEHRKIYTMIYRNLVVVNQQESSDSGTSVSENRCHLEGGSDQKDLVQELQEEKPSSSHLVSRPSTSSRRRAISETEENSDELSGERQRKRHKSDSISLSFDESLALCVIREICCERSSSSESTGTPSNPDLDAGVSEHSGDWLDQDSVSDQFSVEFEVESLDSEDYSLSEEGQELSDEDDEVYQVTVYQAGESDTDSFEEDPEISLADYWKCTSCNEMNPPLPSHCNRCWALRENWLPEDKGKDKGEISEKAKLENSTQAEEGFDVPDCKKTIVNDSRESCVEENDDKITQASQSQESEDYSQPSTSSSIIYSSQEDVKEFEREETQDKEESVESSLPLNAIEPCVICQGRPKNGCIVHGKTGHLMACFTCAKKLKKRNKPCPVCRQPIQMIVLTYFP
# 697 NFkB inh – lowers PMA/ionomycin-induced NF-kB signal in 697 B cells; actives 0.33% (n = 330,000); inhibition, % at 4 µM; 697 B-cell NF-kB luciferase reporter, 16 h; in the data active = inhibition above about 35%
# Mdm2-MdmX conf – confirmation of human Mdm2/MdmX interaction inhibitors. shares compounds with Mdm2 MdmX PPI. Mdm2-MdmX binding, luminescent assay. inhibition, % at 8 µM. actives 55% (n = 10,000). AID 489028; in the data active = inhibition above about 40%
# Full FLuc ctr – inhibits full-length luciferase, flagging false Mdm2/MdmX hits | AID 504607 | inhibition, % at 8 µM | shares compounds with Mdm2 MdmX PPI | actives 77% (n = 6,200) | SaOS-2 full-length luciferase counterscreen, luminescence;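 active = mean inhibition at 8 µM reaching about 37%, which flags the compound as non-specific, limit read from the data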;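 also: p53-null SaOS-2 cells with luciferase driven by a doxycycline-inducible promoter; compound on cells about two nights before reading with doxycycline added after day one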
# Numbers stand for hits; 0 = inactive; ? = inconclusive; - = not tested or not shown.
SMILES,Beta cell apopt,Jurkat NFkB inh,CSC inhib,Gli-Sufu antag,Mdm2 MdmX PPI,697 NFkB inh,Mdm2-MdmX conf,others
CCOC(=O)Cc1n[nH]c(=O)c2ccccc12,0,0,0,0,0,0,-,
COC(=O)c1c(NC(=O)c2cccc(S(=O)(=O)N3CCN(C)CC3)c2)sc(C)c1C,-,0,0,0,0,0,-,
CCOC(=O)c1c(NC(=O)Nc2ccc(Cl)cc2)sc(C)c1C,0,0,0,0,0,0,-,
Cc1cccc(CSCCNC(=O)CSCc2ccc([N+](=O)[O-])cc2)c1,-,0,0,0,0,0,-,
COc1ccc(CC(=O)Oc2ccc(Cl)cc2Br)cc1S(=O)(=O)N1CCOCC1,0,0,0,0,0,0,-,
CCCCCCc1ccc(N2C[C@H](CCCCC)[C@@H](CC(=O)NCc3ccccc3)C2=O)cc1,0,0,0,0,0,0,-,
O=C(NCc1nc(-c2ccc(C(F)(F)F)cc2)no1)Nc1cc(Cl)cc(Cl)c1,110,0,134,0,93,0,81,Full FLuc ctr=45
CC(C)(C)C(=O)NC(=S)NNC(=O)c1sc2ccccc2c1Cl,0,0,-,0,74,0,52,Full FLuc ctr=37
O=C(CCCN1C(=O)/C(=C/c2cccs2)SC1=S)Nc1ccccn1,0,0,0,0,56,0,60,Full FLuc ctr=98
CC[C@]12c3[nH]c4ccc(OC)cc4c3CCN1C(=O)C(CC(=O)NCc1cccc(C(F)(F)F)c1)C[C@@H]2C(=O)N1CCN(C(=O)c2ccco2)CC1 (stereo partly drawn),-,-,-,0,0,0,-,
CCCCn1c(N)c(N(CCOC)C(=O)c2ccc3c(c2)OCCO3)c(=O)[nH]c1=O,0,0,0,0,0,0,-,
Cc1cc(C(=O)Nc2ccc(Cl)c(S(=O)(=O)N3CCOCC3)c2)c2ccccc2n1,0,0,-,0,0,0,-,
CC(C)CN1CCC(=O)N(CCO)CC1,0,0,0,0,0,0,-,
Cc1cccc(Cn2c(O)c(N=NC(=S)Nc3ccccc3F)c3ccccc32)c1,0,0,0,0,62.7,0,41.9,Full FLuc ctr=54.4
CC(C)(C)C(=O)O/N=C(\N)Cc1ccc(-c2csnn2)cc1,0,0,0,0,77,0,0,
COc1ccc(S(=O)(=O)N2c3ccccc3OCC2C(C)(C)C)cc1 (stereo not drawn),-,0,0,0,57.8,0,47.1,Full FLuc ctr=45.0
O=C(Nc1ccc(Oc2ccc(NC(=O)Nc3ccc([N+](=O)[O-])cc3)cc2)cc1)Nc1ccc([N+](=O)[O-])cc1,110,0,0,0,95,0,66,Full FLuc ctr=76
O=C(Oc1ccc(F)cc1C(=O)/C=C/c1cccs1)c1cccc([N+](=O)[O-])c1,0,0,0,0,55,0,42,Full FLuc ctr=48
Nc1ncnc(Oc2cccc3cccnc23)c1[N+](=O)[O-],0,0,0,0,0,0,-,
O=C(NCc1ccccc1Cl)c1nnc(CS(=O)(=O)c2ccccc2)o1,0,0,0,0,0,0,-,
Cc1cccc(OCc2occc2C(=O)Nc2cccc(-n3cnnn3)c2)c1,0,0,0,0,0,0,-,
Cn1c(N)c(C(=O)CSc2nc3ccccc3c(=O)n2CCCN2CCOCC2)c(=O)n(C)c1=O,0,0,0,0,0,0,-,
CN(C)c1ccc(/C=C(/NC(=O)c2ccccc2)C(=O)N2CCCC2)cc1,0,0,-,0,0,0,-,
CN(CC(=O)Nc1ccc(Cl)c(C(F)(F)F)c1)C(=O)CCc1nc2ccccc2c(=O)[nH]1,0,0,0,0,54,0,0,
C=C(C)C1Cc2c(C)nn(-c3ccccc3)c2C1 (stereo not drawn),0,0,0,0,0,0,-,
SMILES,Beta cell apopt,Jurkat NFkB inh,CSC inhib,Gli-Sufu antag,Mdm2 MdmX PPI,697 NFkB inh,Mdm2-MdmX conf,others
COc1ccc(-n2nc(C(=O)NCC(=O)Nc3cc(OC)c(OC)c(OC)c3)c3ccccc3c2=O)cc1,0,0,0,0,51.5,0,0,
Cc1cc(S(=O)(=O)c2ccc([N+](=O)[O-])cn2)ccc1Br,0,0,98,0,99,0,99,Full FLuc ctr=39
CSc1c(CC(=O)Nc2ccc(F)cc2)n(Cc2ccccc2)c2ccccc12,0,0,0,0,85.8,0,0,
CNC(=O)/C(C#N)=C1\SC(Cc2ccc(F)cc2)C(=O)N1c1ccccc1C (stereo not drawn),0,0,0,0,0,0,-,
O=C(c1cccs1)N1CCC(c2nc3c(nnn3Cc3c(Cl)cccc3Cl)c(=O)[nH]2)CC1,0,0,-,0,0,0,-,
CCOc1ccc2nc(N3CCCC(C(=O)NCCCN4CC(C)CC(C)C4)C3)sc2c1 (stereo not drawn),-,0,0,0,53,0,0,
C=CCC[C@H](Cc1ccc(F)cc1)C(=O)OC[C@H](Cc1c[nH]c2ccccc12)NC(=O)[C@@H](CC=C)CC(=O)N(CCO)Cc1ccccc1,0,0,0,0,87.4,0,0,
CC(C)C(=O)NC(c1cccs1)c1cc([N+](=O)[O-])c2cccnc2c1O (stereo not drawn),97.3,0,104.3,0,67.7,0,70.2,Full FLuc ctr=56.7
CCn1c2ccccc2c2cc(/C=N/n3c(C)nnc3C)ccc21,-,0,-,0,60,0,0,
CCOC(=O)c1ccc(NC(=S)N(CCN(C)C)Cc2cccs2)cc1,0,0,0,0,75.8,0,46.3,Full FLuc ctr=60.6
COc1cccc(N(C(=O)c2cnccn2)C(C(=O)NC2CCCCC2)c2ccc(Cl)cc2)c1 (stereo not drawn),0,0,0,0,0,0,-,
CN(C)S(=O)(=O)c1cccc(C(=O)Nc2ccc(C(=O)Nc3cccc(S(N)(=O)=O)c3)cc2)c1,0,0,0,0,0,0,-,
COc1ccccc1NC(=O)N[C@@H](Cc1c[nH]c2ccccc12)C(=O)NN,0,0,0,0,0,0,-,
CCN1CCN(c2ccc(S(=O)(=O)N3CCCCC3)cc2NC(=O)/C=C/c2cccc(OC)c2OC)CC1,0,0,0,0,75,0,50,Full FLuc ctr=77
Cc1ccc(CN2C(=O)C(=O)c3cc(C)ccc32)cc1,0,0,0,0,67,0,0,
CCN(CC)c1ccc(/C=N/NC(=O)CNC(=O)C2COc3ccccc3O2)c(O)c1 (stereo not drawn),98.6,0,0,0,77.1,0,76.3,Full FLuc ctr=0
O=C(N/N=C/c1ccc([N+](=O)[O-])o1)c1cc(-c2ccncc2)nc2ccccc12,0,0,0,0,62,0,52,Full FLuc ctr=44
CC1Nc2ncnc(N3CCc4ccccc4C3)c2N(Cc2ccc(Br)cc2)C1=O (stereo not drawn),0,0,0,0,54,0,0,Full FLuc ctr=58
CCCCn1c(N)c(N(CC(C)C)C(=O)COc2cc(C)ccc2Cl)c(=O)[nH]c1=O,-,0,-,0,0,0,-,
Cc1cc(C(=O)Nc2ccc([N+](=O)[O-])cn2)cs1,-,0,0,0,0,0,-,
CCCOc1ccc(/C=N/Nc2cccc([N+](=O)[O-])c2)c(O)c1,0,0,113,0,77,0,0,
O=C(COC(=O)c1cccs1)NC1CCCC1,0,0,0,0,0,0,-,
Cc1cc(N/N=C/c2c(O)ccc3ccccc23)nc(-c2ccccc2O)n1,89,0,0,0,61,0,53,Full FLuc ctr=39
COc1cc(/C=C2/OC(=O)c3cc([N+](=O)[O-])ccc32)cc(OC)c1OC,0,0,0,0,67,0,0,
CCN1C(=O)/C(=C/C=C2/Sc3ccccc3N2CCO)SC1=S,0,0,0,-,69.7,0,0,
O=C(Oc1c(-c2ccccc2)c(=O)n2c3c(cccc13)CC2)c1ccccc1,0,0,0,0,0,0,-,
O=C(COc1ccc([N+](=O)[O-])cc1)Nc1ccc2c(c1)nc1n2CCOC1,0,0,0,0,0,0,-,
